Results published in PubChem BioAssay AID588342 (National Center for Advancing Translational Sciences (NCATS), 2011).
Out of some 360,000 compounds screened, about 25,000 (6.9%) were called active. Roughly 9% stayed inconclusive and do not appear here. The sample as a whole holds a higher share of actives than the screen did. A number with no mark means an inactive call. The call rests on the fitted dose curve; in most records, active means well fitted inhibition curve with a large enough effect; inconclusive means small, poorly fitted or top-dose-only effect; inactive means flat fitted curve, though single readings scatter.

The compounds below were run against Luciferin 4-monooxygenase (Photinus pyralis) (UniProt P08659) (assay: qHTS profiling assay for firefly luciferase inhibitor/activator using purifed enzyme and Km concentrations of substrates (counterscreen for miR-21 project)). Details: purified FLuc, luminescence inhibition; series mostly up to 57.5 µM; activity change, negative = inhibition: at the top concentration.
Sequence of Luciferin 4-monooxygenase (Photinus pyralis) (P08659 whole entry, looked up): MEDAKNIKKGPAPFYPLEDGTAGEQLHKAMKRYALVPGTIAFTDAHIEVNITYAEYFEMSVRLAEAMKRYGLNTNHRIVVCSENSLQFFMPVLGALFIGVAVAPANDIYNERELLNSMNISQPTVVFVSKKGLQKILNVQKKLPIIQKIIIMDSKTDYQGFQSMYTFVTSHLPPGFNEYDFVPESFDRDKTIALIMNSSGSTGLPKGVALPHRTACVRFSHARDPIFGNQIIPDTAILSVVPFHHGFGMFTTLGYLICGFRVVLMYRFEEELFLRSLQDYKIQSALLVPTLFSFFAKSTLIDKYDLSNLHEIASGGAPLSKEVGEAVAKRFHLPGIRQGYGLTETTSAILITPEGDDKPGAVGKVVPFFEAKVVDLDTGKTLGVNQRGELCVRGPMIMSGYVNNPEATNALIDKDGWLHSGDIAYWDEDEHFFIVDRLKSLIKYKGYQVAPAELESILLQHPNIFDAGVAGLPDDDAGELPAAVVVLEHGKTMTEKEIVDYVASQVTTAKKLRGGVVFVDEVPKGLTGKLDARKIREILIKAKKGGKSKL
Description: MLPCN Grant: 1 R21 NS059478-01 (miR-21 grant) Assay Provider: NCGC NCGC Assay Overview: Firefly (Photinus pyralis) luciferase is one of the most commonly used transcriptional reporters for a number of reasons. It is considered one of the more dynamically responsive reporters -that is, responsive to changes in reporter transcription - as it requires no post-translational modifications and is enzymatically active directly after protein synthesis (Wood, 1998). Additionally, the half-life of the luciferase protein is short relative to other reporter-gene products (Wood, 1995). Whereas reporters with long half-lives potentially allow for increased signal due to accumulation of reporter-gene product, once accumulated in the cell, dynamic changes in reporter-gene expression may be difficult to detect(Fan and Wood, 2007; Almond et al., 2004). It has been shown that wild-type P. pyralis luciferase has a half-life of approximately […] hours in mammalian cells (Thompson et al., 1991). Firefly luciferase reporter-gene assays are also generally considered one of the most sensitive assay types (Wood, 1995; Wood, 1998). Although light produced in a bioluminescence reaction is of lower intensity than that produced during fluorescence emission, this is offset by little to no background light inherent to luminescent assays. Thus the luciferase reporter can be expressed at much lower levels than fluorescent proteins while still providing robust signal. # However, it was initially observed, in 1991, by Thompson et al., that compounds that resemble the substrates of firefly luciferase (FLuc) can act as competitive inhibitors of the enzyme, and that these compounds, upon interaction with luciferase in the cell, can actually stabilize the protein and increase its half-life. Accumulated intracellular FLuc protein can be measured as an increase in luminescence signal, upon addition of detection reagents (which contain high concentrations of FLuc substrates) commonly used in high-throughput screening. In cell-based reporter gene assays that use FLuc as the reporter gene to quantitate the potential influence of a given compound against the target biology, this apparent increase in luminescence can mistakenly be interpreted as identification of a compound that is active against the target of interest. This is the case for the miR-21 FLuc reporter gene assay used to identify inhibitors of the miR-21 pathway (PubChem AID 2289) - compounds of interest will inhibit miR-21 biogenesis/expression or activity, and are identified by causing an increase in luminescence, due to increased FLuc translation. However, FLuc inhibitory compounds that stabilize the FLuc protein will give an identical read-out, making it difficult to distinguish compounds that are active against the target from those active against FLuc. Previous profiling work to determine the prevalence of compounds that affect FLuc enzymatic activity (PubChem AID 411) identified that ~3% of the MLSMR library (then at ~72K) inhibited FLuc. […] Since the MLSMR had grown to ~350K compounds, and since it was expected that a significant percentage of compounds found active in the miR-21 FLuc assay would be FLuc inhibitors, the library was screened for activity against FLuc using a biochemical assay of purified FLuc and KM concentrations of FLuc substrates (D-luciferin and ATP).
NCGC Assay Protocol Summary: Reagents: 50mM Tris acetate, pH 7.5; 10mM Mg acetate; 10uM D-luciferin (Sigma #L9504); 10uM ATP; 0.01% Tween-20; 0.05% BSA; 10nM P. pyralis luciferase (Sigma #L9506) Control compounds used were two known firefly luciferase inhibitors (compounds (2) and (5) in Auld et al., 2010), and DMSO. […]
Further: nearly all actives have a fitted effect of over 55% in size.
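Wherever activity change, negative = inhibition is given: plate controls were vehicle for no effect and reference inhibitor for full effect.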

Row | Structure (SMILES) | activity change, negative = inhibition | Potency
1 | Cc1cnc(NC(=O)CSc2nnc(-c3ccccc3)n2Cc2ccccc2)s1 | -0.828% | –
2 | CCCOc1ccc(NC(=O)C2CCCNC2=O)cc1 (centres undefined) | 3.63% [at 2.3 µM] | –
3 | COc1cccc(-c2nnc3n(CCc4ccccc4)c(=O)c4ccccc4n23)c1O | -4.13% | –
4 | Cc1ccc(F)cc1NC(=O)CSCc1c(C)noc1C | 3.3% | –
5 | O=C(CSc1ccccc1)Nc1nnc(/C=C/c2ccccc2)s1 | -1.44% | –
6 | CCC(Sc1nnc(-c2ccc(OC)cc2)c(-c2ccc(OC)cc2)n1)C(=O)NC1CCCCC1 (centres undefined) | -1.88% | –
7 | O=S(=O)(c1cccc(S(=O)(=O)N2CCC(n3nnc4ccccc43)CC2)c1)N1CCCCC1 | 0.624% | –
8 | O=C(NCCS(=O)(=O)N1CCN(c2ccccc2)CC1)c1ccco1 | 2.07% | –
9 | Cc1ccc(C)c(Oc2c(C(F)(F)F)oc3c(CN4CCN(C)CC4)c(O)ccc3c2=O)c1 | -1.22% | –
10 | O=C1C=C(c2cccc(Cl)c2O)C[C@@H](c2ccc(F)cc2)C1 | 2.51% | –
11 | COc1ccc2ccn(C)c2c1 | -2.14% | –
12 | CCN(CCCNC(=O)c1cc2c(=O)n(CC)c3ccccc3c2s1)Cc1ccccc1 | 6.98% | –
13 | C=CCc1cccc2cc(C(=O)OCC)c(=O)oc12 | -15.5% | –
14 | CN(C(=O)COC(=O)CCCc1c[nH]c2ccccc12)c1c(N)n(Cc2ccccc2)c(=O)[nH]c1=O | 4.71% | –
15 | COc1ccccc1OCCOc1ccc(/C=C2\C(=N)N3N=C(C)SC3=NC2=O)cc1 | -12.2% | –
16 | CCCCCCNC(=O)CSc1nccn1Cc1ccccc1 | -0.453% | –
17 | Oc1ccc(-c2nc3ccc(Cl)cn3c2Nc2ccc3c(c2)OCO3)cc1 | -17.2% | –
18 | Cc1ccccc1CSc1nnc(CCCCCNC(=O)OC(C)(C)C)o1 | -18% | –
19 | COc1ccc(NC(=O)Cn2cc(C(=O)c3ccncc3)c(=O)c3cc(C)ccc32)cc1Cl | 5.88% | –
20 | CCc1nc2nc(C)cc(Nc3ccc(F)c(Cl)c3)n2n1 | 7.42% | –
21 | Cc1cccc(NC(=O)CSc2nc3c(c(=O)[nH]2)CCCC3)c1C | 1.26% | –
22 | CCc1cc(C(=O)c2ccc(OC)cc2)c(NC(=O)CN2CCN(C)CC2)s1 | 2.35% | –
23 | CC1CCN(C(=S)c2cccc(O)c2)CC1 | -1.03% | –

Row | Structure (SMILES) | activity change, negative = inhibition | Potency
24 | CCOC(=O)N1CCC(NC(=O)CCc2ccccc2)CC1 | 0.99% | –
25 | COc1ccc(C2CC(=O)N(Cc3ccccc3C)c3c2c(C)nn3-c2nc(C)cc(C)n2)c(OC)c1 (centres undefined) | 6.83% | –
26 | O=C1/C(=C\Nc2ccccc2)CCN1c1ncccn1 | – | 23.9 µM (active)
27 | O=C(NCCCc1ccccc1)c1ccc2c(c1)sc1nc(-c3ccc(F)cc3)cn12 | -6.72% | –
28 | CCS(=O)(=O)N1CCc2cc(C(=O)N3CCN(c4ccccc4OC)CC3)ccc21 | -4.59% | –
29 | Cc1nn2c(=O)cc(COC(=O)c3ccccc3NC(=O)COc3ccccc3C)nc2s1 | -6.91% | –
30 | Nc1nc(SCC(=O)Nc2ccc(Cl)c([N+](=O)[O-])c2)n[nH]1 | -12.4% | –
31 | COc1cccc(C(=O)NNC(=O)/C=C/c2ccccc2)c1 | 0.538% | –
32 | COCCNC(=O)c1ccc2c(c1)N(Cc1cccc(Cl)c1)C(=O)c1ccccc1S2(=O)=O | 2.89% | –
33 | Cc1cc(Nc2ccccc2)n(C(=O)c2ccc(N)cc2)n1 | – | 9.53 µM (active)
34 | CC(NC(=O)CCc1cn(Cc2ccccc2Cl)c2ccccc12)c1ccccc1 (centres undefined) | 6.58% | –
35 | CN(C(=O)CSc1nc2ccccc2n1Cc1ccccc1C#N)c1ccccc1 | -8.81% | –
36 | COc1ccc(C(CC(=O)c2ccccc2)S(=O)(=O)c2ccccc2)cc1 (centres undefined) | – | 0.478 µM (active)
37 | COc1ccc(C2=NS(=O)(=O)N(C)C(C(=O)N(C)Cc3ccccc3)=C2)cc1 | 2.04% | –
38 | COc1ccc2c(CNCCc3ccccc3C)c(C(=O)O)n(Cc3ccccc3C)c2c1 | -6.19% | –
39 | Cc1c(Br)c([N+](=O)[O-])nn1CC(=O)N1CCN(Cc2ccccc2)CC1 | – | 13.5 µM (active)
40 | Cc1ccc(CNC(=O)CCc2c(C)nn(-c3ccc(N4CCCC4)nn3)c2C)cc1 | -0.845% | –
41 | CC(C)[C@H](NC(=O)c1ccc(F)cc1)C(=O)OCC(=O)NC(=O)c1cccn1C | 0.441% | –
42 | COc1ccccc1-c1cc(C(=O)N2CCCCC2)no1 | – | 5.36 µM (active)
43 | COc1ccc(/C=N/Nc2nc(-c3ccc(C)cc3)c(C#N)c(=O)[nH]2)cc1 | 2.09% | –
44 | Cc1ccc2nc(-c3cccc(Br)c3)cc(C(=O)Nn3cnnc3)c2c1 | – | 0.536 µM (active)
45 | CCc1cc2c(cc3c(=O)n(CC(=O)NCCc4ccc(OC)c(OC)c4)ncn32)s1 | -4.14% | –
46 | O=C(CCS(=O)(=O)Cc1ccccc1)Nc1ccc2c(c1)OCCO2 | -1.15% | –

Row | Structure (SMILES) | activity change, negative = inhibition | Potency
47 | Cc1cc(C)n(CCNS(=O)(=O)c2ccc(Cl)cc2)n1 | 2.54% | –
48 | Cc1ccc(OC(=O)c2ccccc2C(=O)OCC(F)(F)C(F)F)cc1 | -16.5% | –
49 | CCOC(=O)c1c(-c2ccc(C)cc2)csc1/N=C(\C)C1=C(O)c2ccccc2C1=O | – | 2.69 µM (active)
50 | COc1ccc(C(=O)Nc2onc3c2CCCC3)cc1 | – | 0.601 µM (active)
51 | c1ccc(-c2noc(-c3cccs3)n2)nc1 | – | 3.01 µM (active)
52 | CC1CCCC(C)N1C(=O)CSc1nnnn1C1CCCC1 (centres undefined) | -15.9% | –
53 | O=C1/C(=C/c2cccs2)SC(=S)N1C1CCS(=O)(=O)C1 (centres undefined) | -10.5% | –
54 | O=C(N/N=C/c1sc(N2CCCCC2)nc1-c1cccs1)c1cccnc1 | – | 21.3 µM (active)
55 | CCOc1cccc2cc(-c3cn4c(n3)sc3cc(C)ccc34)c(=O)oc12 | – | 0.426 µM (active)
56 | CN(CC(=O)NC(=O)Nc1ccccc1F)Cc1ccccc1 | -17.3% | –
57 | CC(Sc1oc(-c2ccco2)nc1S(=O)(=O)c1ccc(Br)cc1)c1ccccc1 (centres undefined) | 3.32% | –
58 | COc1cc2c(cc1OC)/C(=C/C(=O)c1ccc(NC(C)=O)cc1)NCC2 | – | 16.9 µM (active)
59 | COC(=O)[C@H](CCSC)NC(=O)Nc1ccc(OC)cc1 | 0.815% | –
60 | Cc1ccc2nc(NC(=O)c3nc(SCc4ccccc4F)ncc3Cl)sc2c1 | 1.12% | –
61 | CCn1nccc1C(=O)Nc1ccc(S(=O)(=O)NC23CC4CC(CC(C4)C2)C3)cc1 | -16.5% | –
62 | Cc1ccc(CNC(=O)CC(NC(=O)c2ccccc2)c2ccccc2)cc1 (centres undefined) | 6.17% | –
63 | CC(C)C(=O)Nc1ccc2c(c1)oc1ccccc12 | – | 2.69 µM (active)
64 | Cc1ccc(S(=O)(=O)CC(=O)Nc2sc(C)c(C)c2C(N)=O)cc1 | 12% | –
65 | CSc1ccc(/C=C/C(=O)NC23CC4CC(CC(C4)C2)C3)cc1 | – | 13.5 µM (active)
66 | CCOc1ccc(/C=N/NC(=O)C(C)Sc2ccccn2)cc1OCC (centres undefined) | -1.41% | –
67 | COc1ccc(N2CCN(C(=O)C3CCCN(C(=O)c4cc5sccc5n4C)C3)CC2)cc1 (centres undefined) | -10.7% | –
68 | CCOC(=O)c1cc(-c2ccccc2)n(CCC(=O)Nc2ccccc2CC)c1C | -1.81% | –
69 | CCOCCCNC(=O)C(NC(=O)c1ccccc1O)c1ccccc1 (centres undefined) | -1.29% | –
